Shiga toxin inh: blocks Shiga toxin action in Vero cells. Vero cells, Shiga toxin protein synthesis inhibition reporter. inhibition, % at 38.7 µM. 290,000 compounds, 9.2% hits; in the data active = inhibition mostly above about 28%, no sharp cut-off; inactive = mostly below about 43%; also: 0% is about no effect
SARS PLpro yeast: blocks SARS-CoV papain-like protease in a yeast assay. 330,000 compounds, 0.19% hits. Potency, µM (series often up to 32.9 µM), inactives show at the highest dose activity, positive = growth rescue, most hits filed as activators. S. cerevisiae expressing SARS-CoV PLpro, growth rescue; also: potency is read from the fitted curve at half-maximal effect; 0% is about no effect; nearly all actives have a fitted effect of over 55% in size
NS1 inh: blocks influenza NS1 protein function; Potency, µM (top dose mostly 46.1 µM), for the others: at the top dose activity, positive = more growth; 270,000 compounds, 0.4% hits; AID 2326; also: potency is read from the fitted curve at half-maximal effect; actives are rising curves; nearly all actives have a fitted effect of over 50% in size
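Recovery from NS1-induced slow growth read by OD600 in budding yeast switched to galactose assay medium (pH 6.0, -URA) at 1:100 dilution. Compound 23 nl per well; the matching strain lacking NS1 serves as control.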
Cycloheximide cs: counter-screen hit for Shiga toxin inhibitors, cycloheximide. cell reporter, cycloheximide protein synthesis inhibition counterscreen. max response, %. 300,000 compounds, 12% hits. AID 2314; in the data active = max response mostly above about 13%, no sharp cut-off; inactive = mostly below about 14%; also: read at 38.3 µM for the half of the compounds with a filed dose; 0% is about no effect
Pf growth 48h: inhibits P. falciparum growth in the first generation, 48 h; P. falciparum luciferase growth in erythrocytes, 48 h; Potency, µM (titrated, usually from 28.7 µM), for inactives: top-dose activity change, negative = inhibition, usual class: inhibitors; 310,000 compounds, 5.9% hits; AID 504832; active = well fitted inhibition curve with a large enough effect; inconclusive = small, poorly fitted or top-dose-only effect, or another doubt; inactive = no such curve, though single readings can be large or run the other way; also: potency is read from the fitted curve at half-maximal effect; % is scaled to controls: 0 for no effect and ±100 for the full control effect
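Growth was read as firefly luciferase luminescence after a 48 h, 37 C, 5% CO2 exposure of compounds to reporter-bearing P. falciparum cultures (0.1% parasitemia, 2% hematocrit final) in Albumax-supplemented RPMI 1640.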
Pf growth 96h: inhibits malaria parasite growth, 96 h | 320,000 compounds, 6.9% hits | AID 504834 | P. falciparum luciferase reporter growth, 96 h | Potency, µM (doses to about 28.7 µM), inactives show at the highest dose activity change, negative = inhibition, actives largely listed as inhibitors; active = well fitted inhibition curve with a large enough effect; inconclusive = small, poorly fitted or top-dose-only effect, or another doubt; inactive = no such curve, though single readings can be large or run the other way; also: potency is read from the fitted curve at half-maximal effect; % is scaled to controls: 0 for no effect and ±100 for the full control effect
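Erythrocytes infected with luciferase-expressing P. falciparum were dispensed at 2% hematocrit and 0.05% parasitemia (final), then incubated with compounds 96 hours at 37 C in 5% CO2. Luminescence after detection reagent addition reported growth.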
* hit, by the source's call; i = inactive; ? = inconclusive; / = no result given; [ ] = another dose, or the depositor's remark. A selection: hits, their analogues and other compounds. The true share with any hit is near 21%. Unless noted, calls follow the shape of the full dose curve.

SMILES	Shiga toxin inh	SARS PLpro yeast	NS1 inh	Cycloheximide cs	Pf growth 48h	Pf growth 96h
O=C(CSc1nnc(-c2ccncc2)n1-c1ccccc1Cl)Nc1ccc(C(=O)O)cc1	2	3%	/	-2	10%	9%
Cn1ncc([N+](=O)[O-])c1C(=O)N1CCOCC1	-7	-1%	4%	2	-5%	30%
COc1ccccc1OCCNC(=O)c1ccc(C)o1	/	3%	/	/	32%	60%
c1ccc(-c2noc(CN3CCOCC3)n2)cc1	-6	4%	4%	-2	-21%	?
Cc1cc(C)cc(NC(=O)c2ccc(CSc3nnnn3C)cc2)c1	14	-8%	-3%	-4	-8%	-11%
CC(=O)c1cc(C(=O)NC2CCCc3c2cnn3-c2cc(C)cc(C)c2)[nH]n1 (configuration not stated)	35*	4%	4%	29*	-19%	-10%
Cc1cccc(C)c1NC(=O)/C(C#N)=C/c1ccc(-c2ccc(C(=O)O)cc2)o1	70*	-2%	14%	21*	74%	22%
Cc1ccc(S(=O)(=O)CC(=O)Nc2nc3ccccc3s2)cc1	2	-1%	4%	-2	-4%	?
O=C(O)COCc1nc2ccccc2s1	-7	0%	1%	-3	-47%	6%
O=C(Nc1ccc(Br)c(Cl)c1)c1ccco1	76*	-35%	-103%	41*	-6%	-9%
CCOC(=O)c1[nH]c2ccc(OC)cc2c1NC(=S)N1CCN(c2cccc(C)c2C)CC1	27	2%	-11%	17*	?	-27%
NC(=O)C1CCN(C(=O)c2cccc(S(=O)(=O)N3CCCC3)c2)CC1	/	-6%	/	/	28%	38%
Cc1cn([C@H](C(=O)NCCCCCCCCCCC(=O)N2CCN(C(=O)OC(C)(C)C)CC2)[C@@H](C)O)nn1	/	2%	/	/	10µM*	9.3µM*
COc1cccc(NC(=O)Cn2cc(C#N)c3ccccc32)c1	10	-1%	18%	-2	15µM*	67%
O=C(COc1ncnc2sccc12)Nc1ccc(F)cc1F	-9	-6%	/	2	9%	-2%
Cc1cccc(NC(=S)NNC(=O)c2ccccc2OC(F)F)c1	15	-1%	-6%	9	-14%	/
CCOc1ccc(-c2nnn(CC(=O)N3CCCC3)n2)cc1OCC	8	18%	-2%	-3	-20%	?
Cc1c(C(=O)N2CC3(CC(c4cccc(NC(=O)CC(c5ccccc5)c5ccccc5)c4)=NO3)C[C@@H]2C(N)=O)cc([N+](=O)[O-])cc1[N+](=O)[O-] (some centres not stated)	-7	4%	11%	-3	12µM*	?
Cc1c(C(=O)O)c(-c2ccccc2)nn1-c1ccccc1	8	2%	11%	1	1%	2.9µM*
Cc1cccc(C(=O)Oc2c(Br)cc(Br)cc2/C=N/NC(=O)c2ccncc2)c1	-17	1%	2%	-9	10%	19%
COC(=O)C(Cc1ccc(O)cc1)NC(=O)CCOc1ccc(OC)cc1 (configuration not stated)	-8	4%	6%	-1	-3%	-10%
Cc1ccc(C(=O)N2CCN(c3ccc(NC(=O)c4ccc(Br)o4)cc3)CC2)cc1	-24	-7%	19%	-3	10µM*	/
Cc1nn(C)cc1C(C(=O)NC1CCCCC1)N(C(=O)Cc1cccs1)c1ccc(Cl)cc1 (configuration not stated)	-11	6%	-6%	-1	-4%	45%
CCOC(=O)c1ccc(NC(=S)Nc2cccc(C)n2)cc1	-8	23%	20%	1	-29%	?
Cc1cc(C(c2nnnn2Cc2ccccc2)N2CCOCC2)c(C)n1-c1ccc2c(c1)OCO2 (configuration not stated)	42*	0%	-6%	18*	9.3µM*	22%
SMILES	Shiga toxin inh	SARS PLpro yeast	NS1 inh	Cycloheximide cs	Pf growth 48h	Pf growth 96h
Cc1ccccc1-n1cnc2cc(NCc3cccs3)ccc21	45	?	-17%	12	?	?
CCOc1ccccc1CN(Cc1ccco1)S(=O)(=O)c1ccc(-n2cnnn2)c(OC)c1	20	-5%	-1%	7	10µM*	/
COc1cc(-c2nc(-c3ccccc3)c(-c3cccs3)[nH]2)cc(OC)c1OC	-26	-5%	?	-1	?	/
Nc1cc(S(=O)(=O)Nc2cc(Cl)ccc2Cl)ccc1N1CCCC1	-2	1%	6%	17	2%	28%
COc1cc(NC(=O)c2ccccc2)ccc1NC(=O)Cc1ccccc1	5	1%	-16%	4	-8%	-23%
COc1ccccc1-n1c(SCC(=O)NC2CCS(=O)(=O)C2)nc2cc([N+](=O)[O-])ccc21 (configuration not stated)	-5	-4%	-4%	-3	?	?
CSc1nnc2n(C)c3c(c(=O)n12)C1(CCCC1)Cc1ccccc1-3	-8	?	?	1	?	10µM*
O=C(NNC(=S)Nc1ccc(F)c(Cl)c1)c1ccccc1Br	43*	-2%	-1%	12	27%	32%
O=C(CSc1nnc(-c2ccccc2Br)o1)N1CCc2ccccc2C1	-11	8%	-83%	-5	8%	3.3µM*
COc1ccccc1CCNC(=O)CCSc1nc(-c2ccco2)cc(C(F)(F)F)n1	-5	-11%	11%	1	8.3µM*	-1%
O=C(NN1CCOCC1)c1cccc(COc2cccc(Br)c2)c1	61	-4%	-4%	16*	26%	?
CC1CCCN(CCCOc2ccc(Cl)cc2Br)C1 (configuration not stated)	103*	-15%	-30%	37*	?	3%
c1ccc(Cc2nc(-c3ccccn3)no2)cc1	94*	-2%	-29%	50*	150%	0%[5.75 µM]
Cc1cccc2sc(NC(=O)c3cccc(S(=O)(=O)N4CCc5ccccc54)c3)nc12	-6	10%	10%	-1	-9%	35%
O=C1C=C(c2ccc(C(=O)O)cc2)C[C@@H](c2ccc3c(c2)OCO3)C1	/	4%	/	/	30%	88%
COc1ccc(-c2nnc(SCC(=O)N3CCCC3)o2)c(OC)c1	46*	-2%	2%	18	36%	10%
